# Inconclusive results are not listed. Where a call stands in place of a potency, no number is given. The source made the active and inactive calls. Calls come from the whole dose curve.
# Molecular target: Progesterone receptor (Homo sapiens) (UniProt P06401)
# Assay: qHTS assay to identify small molecule agonists of the progesterone receptor (PR) signaling pathway (AID 1346784); note: nearly all actives have a fitted effect of over 30% in size
# Conditions: PR-UAS-bla HEK293T, beta-lactamase FRET ratio, 16 h; series mostly up to 92.4 µM
# From the text: U.S. Tox21 Program National Center for Advancing Translational Sciences [NCATS] NIH Chemical Genomics Center [NCGC] U.S. Environmental Protection Agency [EPA] National Institutes of Environmental Health Sciences [NIEHS] National Toxicology Program [NTP] U.S. Food and Drug Administration [FDA] […] Endocrine disrupting chemicals (EDCs) and their interactions with steroid hormone receptors like PR causes disruption of normal endocrine function. To identify the compounds that activate PR signaling, a PR-UAS-bla GripTite cell line i.e. PR-UAS-bla HEK 293T (Invitrogen, Carlsbad, CA, USA) containing a beta-lactamase reporter gene under the control of an Upstream Activator Sequence (UAS) was used to screen Tox21 10K compound library.
# Tox21 Assay Protocol Summary: PR-UAS-bla HEK 293T cells were dispensed at 3,000 cells/5 uL of assay medium containing 2% charcoal stripped FBS per well into black wall/clear-bottom 1536-well plates using a Multidrop Combi (ThermoFisher Scientific, Waltham, MA) dispenser. After the assay plates were incubated at a 37C and 5% CO2 for 6hr, 23 nL of compounds dissolved in DMSO, positive controls or DMSO only was transferred to the assay plate by a Pintool station (Kalypsys, San Diego, CA). The plates were incubated at 37C and 5% CO2 for 16hr. Then 1 uL of LiveBLAzer B/G FRET substrate was added using a BioRAPTR FRD (Flying Reagent Dispenser, Aurora Discovery, San Diego, CA). After the plates were incubated at room temperature for 2 hours, fluorescence intensity was measured by an Envision plate reader (PerkinElmer, Shelton, CT).
# Potency is the fitted concentration of half-maximal effect.
# Sequence of Progesterone receptor (Homo sapiens) (P06401 whole entry, looked up): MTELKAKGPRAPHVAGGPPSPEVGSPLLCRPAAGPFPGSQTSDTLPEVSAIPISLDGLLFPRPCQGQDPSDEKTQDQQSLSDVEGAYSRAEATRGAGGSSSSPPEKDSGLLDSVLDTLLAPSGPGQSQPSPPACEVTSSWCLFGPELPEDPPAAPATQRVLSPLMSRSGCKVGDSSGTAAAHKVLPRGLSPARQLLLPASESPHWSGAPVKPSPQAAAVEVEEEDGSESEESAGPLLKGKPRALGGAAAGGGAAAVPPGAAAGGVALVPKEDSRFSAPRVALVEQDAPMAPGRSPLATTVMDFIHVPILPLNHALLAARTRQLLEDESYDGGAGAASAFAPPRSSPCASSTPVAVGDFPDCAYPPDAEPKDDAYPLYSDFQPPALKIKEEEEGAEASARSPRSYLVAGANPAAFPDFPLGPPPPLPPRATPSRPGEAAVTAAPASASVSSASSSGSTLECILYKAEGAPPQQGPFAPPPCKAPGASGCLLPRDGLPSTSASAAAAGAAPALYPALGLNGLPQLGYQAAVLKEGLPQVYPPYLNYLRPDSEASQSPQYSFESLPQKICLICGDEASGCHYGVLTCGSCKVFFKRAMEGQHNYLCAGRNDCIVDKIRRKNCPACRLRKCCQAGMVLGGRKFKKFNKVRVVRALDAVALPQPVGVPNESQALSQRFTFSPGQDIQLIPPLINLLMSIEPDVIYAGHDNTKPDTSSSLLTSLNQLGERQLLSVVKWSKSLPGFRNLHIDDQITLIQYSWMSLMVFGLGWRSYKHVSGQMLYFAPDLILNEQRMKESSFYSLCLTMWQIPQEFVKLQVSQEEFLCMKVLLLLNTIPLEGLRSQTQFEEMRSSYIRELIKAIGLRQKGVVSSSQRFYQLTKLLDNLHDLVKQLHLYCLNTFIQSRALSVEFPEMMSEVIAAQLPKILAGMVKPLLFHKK
row,Compound,Potency
1,CCCCCCCCCCCCCCCC[N+](C)(C)CCN(Cc1ccc(OC)cc1)c1ncccn1,inactive
2,N=C1C=CC(=C(c2ccc(N)cc2)c2ccc(N)cc2)C=C1,inactive
3,S=c1[nH]c2ccccc2s1,inactive
4,O=C(c1ccc(F)cc1)C1CCN(CCn2c(=O)[nH]c3ccccc3c2=O)CC1,inactive
5,CN(C)c1ccc(SC#N)cc1,inactive
6,O=C(c1ccc(O)cc1O)c1ccc(O)cc1O,inactive
7,NNC(=O)c1cccc(C(=O)NN)c1,inactive
8,COc1ccc(C(=O)/C(Br)=C\C(=O)O)cc1,inactive
9,c1ccc(CSCc2ccccc2)cc1,inactive
10,COc1ccc(-c2ccc3cc(C(=O)O)ccc3c2)cc1C12CC3CC(CC(C3)C1)C2,inactive
11,CCCCN1CCCC[C@H]1C(=O)Nc1c(C)cccc1C,inactive
12,CC(C)c1ccc2c(c1)CC[C@H]1[C@](C)(CN)CCC[C@]21C,inactive
13,CO[Si](CCCNc1ccccc1)(OC)OC,inactive
14,Cc1ccc2oc(CN(Cc3ccccc3)C(=O)Nc3c(F)cc(F)cc3F)c(-c3ccc(Cl)cc3)c2c1,inactive
15,O=CC=C(c1ccccc1)c1ccccc1,inactive
16,O=C(O)c1c(Cl)cccc1Cl,inactive
17,Clc1ccc(C(Cn2ccnc2)OCc2ccc(Sc3ccccc3)cc2)c(Cl)c1 (stereo not given),inactive
18,CC1=NC(C)OC1C (stereo not given),inactive
19,Cc1ccc(-n2nc(C(C)(C)C)cc2NC(=O)Nc2ccc(OCCN3CCOCC3)c3ccccc23)cc1,inactive
20,N#CSc1ccc(N)c([N+](=O)[O-])c1,inactive

row,Compound,Potency
1,CCCCN(CCCC)C(=O)N(CCCC)CCCC,inactive
2,C1CCCC1,inactive
3,O=c1[nH]sc2cc(Cl)ccc12,inactive
4,CCOC(=O)/C=C(C)/C=C/C=C(C)/C=C/c1c(C)cc(OC)c(C)c1C,inactive
5,O=Cc1cc(O)ccc1Br,983 nM (active)
6,CC(C)CCCCCCCCCCCCCCC(=O)O,inactive
7,C=C(C)C(=O)OCC[N+](C)(C)C,inactive
8,C[C@H]1[C@H]2CC[C@H]3[C@@H]4CC=C5C[C@@H](N(C)C)CC[C@]5(C)[C@H]4CC[C@]23CN1C,inactive
9,O=C(Oc1ccccc1)c1ccccc1C(=O)Oc1ccccc1,inactive
10,O=C(OCC1CO1)C1CCCCC1C(=O)OCC1CO1 (stereo not given),inactive
11,CSc1ccc(/C=C2/C(C)=C(CC(=O)O)c3cc(F)ccc32)cc1,inactive
12,Cc1oc(-c2ccccc2)nc1CCC(=O)c1ccc(CC2SC(=O)NC2=O)cc1 (stereo not given),inactive
13,CC(C)OC(=O)c1cc2c(OCC(O)CNC(C)(C)C)cccc2[nH]1 (stereo not given),inactive
14,Oc1ccc(N=Nc2ccccc2)cc1,inactive
15,NNc1nc(-c2ccc([N+](=O)[O-])cc2)cs1,inactive
16,Cc1cc2c(cc1C(F)(F)F)N(C(=O)Nc1ccc(Oc3cccnc3C)nc1)CC2,inactive
17,NC(=NCCCCCCN=C(N)/N=C(\N)Nc1ccc(Cl)cc1)/N=C(\N)Nc1ccc(Cl)cc1,inactive
18,Cc1cccc(CN2CCN(C(c3ccccc3)c3ccc(Cl)cc3)CC2)c1 (stereo not given),inactive
19,CCCCCOc1ccccc1/C(=C\SC)n1ccnc1,inactive
20,O=C(N/N=C/c1ccccc1O)c1ccncc1,inactive

# Source: PubChem BioAssay (Tox21)
